This passage reports binding signal results from article PMC7819943, “Rice protein-binding microarrays: a tool to detect cis-acting elements near promoter regions in rice”.

Whole data set: some 68,000 sequences, median “fluorescence intensity (a.u.)” near 9,100, cut for the highest 2% near 16,000. The full list was thinned out, with the highest values kept by preference.

Sequence of OsWRKY34 (Q0JBA9 entry or part of it): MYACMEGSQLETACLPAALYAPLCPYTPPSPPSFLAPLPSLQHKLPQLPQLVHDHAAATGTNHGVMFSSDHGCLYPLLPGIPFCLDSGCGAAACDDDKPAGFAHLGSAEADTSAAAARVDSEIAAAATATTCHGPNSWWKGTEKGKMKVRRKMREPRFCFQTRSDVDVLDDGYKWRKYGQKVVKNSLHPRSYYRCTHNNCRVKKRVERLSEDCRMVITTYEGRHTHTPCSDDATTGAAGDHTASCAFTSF

For this assay, the target named is OsWRKY34 (Oryza sativa, UniProt Q0JBA9 1-250). Description: protein-binding microarray (RPBM); PBS, 2% BSA, 51.3 ng/ul salmon testes DNA, 50 uM zinc acetate, 200 nM TF, 25 C, 1 h; high values mean tight binding. The note with it: protein: recombinant; tags: N-terminal polyhistidine and DsRed monomer fusion (pET32a); label: CyDye5-dUTP incorporated in the synthesized complementary strand; 3' TTTTT single-stranded linker to array surface; dsDNA, one strand shown. A digest of the protocol:
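Polyhistidine-tagged DsRed fusions of transcription factors, joined at the N-terminus, were expressed in E. coli BL21-CodonPlus and isolated on Ni–NTA. They were incubated at 200 nM for 1 h at 25 °C on a custom Agilent array, double-stranded and BSA-blocked, in PBS with 2% BSA, salmon testes DNA and 50 µM zinc acetate. The binding signal is per-feature fluorescence intensity (arbitrary units) read on an Axon 4000B scanner after washing.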
Take “ATTTTGAGTTTTTACTTGTAACGTTTGACCACTTGTCTTACGGAGTCACCTAGTGCAG”: the binding signal is 8620 fluorescence intensity (a.u.).
Under “CGATTATTTCACTAGAGGCAACCATACTGCTACCAAATCCCGGAGTCACCTAGTGCAG” stands 10200 fluorescence intensity (a.u.).
As for “CACGACCTTAAGCCTCATAATTTGGACAATCACAGCAACTCGGAGTCACCTAGTGCAG”, the binding signal was 9170 fluorescence intensity (a.u.).
With “TATATATATATATATATATATATATAGAAATTAAGTCAAACGGAGTCACCTAGTGCAG”, the binding signal is 8940 fluorescence intensity (a.u.).
Under “GGGGTTAGTTGTCCGTTTTGCATAGTTGGGGATAAAAAATCGGAGTCACCTAGTGCAG” stands 18500 fluorescence intensity (a.u.); under “CATGTCGTCGTCGTGGTGGTGGTGGTGGTGGTGGGGCGGGCGGAGTCACCTAGTGCAG”, 43400 fluorescence intensity (a.u.).
With “GCTGACTTCATCTTCATTTTAATATATCTCAAACACCACGCGGAGTCACCTAGTGCAG”, the binding signal was 10200 fluorescence intensity (a.u.).
Under “GATGGCGTACCAAAGTACTGGTAAAAACATCTTCAGTTTTCGGAGTCACCTAGTGCAG” stands 22300 fluorescence intensity (a.u.); under “ATAAAATAGTTGACTGGCTATCTTCTACTCCACTTGGTATCGGAGTCACCTAGTGCAG”, 8860 fluorescence intensity (a.u.).
As for “CGCCGCCGCATCTCCTCCTTCCTCTCTTGGCAACTGTCGGCGGAGTCACCTAGTGCAG”, the binding signal was 8300 fluorescence intensity (a.u.).
Consider “GCGCATGGTGTTCGGGAAGAAGTACATCGTCGAGGAGGGGCGGAGTCACCTAGTGCAG”, for which the binding signal was 8540 fluorescence intensity (a.u.).
To “TTGGTTTGGTTGCTCCTCGCGCTGTTATTGGTTGCTCCTCCGGAGTCACCTAGTGCAG” belongs 19900 fluorescence intensity (a.u.).
In the case of “TAATGTATTCCGGCAAATGAATATGTTGTTTGACTTTTTTCGGAGTCACCTAGTGCAG”, the binding signal is 10300 fluorescence intensity (a.u.).
Consider “TTTCTGAGAGGCATAGTTCATGTTTCCCCATATATACTTCCGGAGTCACCTAGTGCAG”, for which the binding signal was 8830 fluorescence intensity (a.u.).
Take “TACTCCCTCCGTTTTTTAATAGATGACGCCGTTGACTTTTCGGAGTCACCTAGTGCAG”: the binding signal was 16100 fluorescence intensity (a.u.).
Turning to “CTTTCCTGCACCTCCACTTTATTTAGTTCATTAATTGAATCGGAGTCACCTAGTGCAG”, the binding signal is 8660 fluorescence intensity (a.u.).
As for “CTGCCACGTCACATTTGCCGCCCTCTGGGAGGGCGATTTTCGGAGTCACCTAGTGCAG”, the binding signal was 8580 fluorescence intensity (a.u.).
On to “ATTGGGTTGATATTATATTGGCAGGGCCAGAAAGTTTTACCGGAGTCACCTAGTGCAG”, for which the binding signal was 8580 fluorescence intensity (a.u.).
For “ATATATATATATATATATATATATATATATATGTATGTATCGGAGTCACCTAGTGCAG”, the binding signal is 10100 fluorescence intensity (a.u.).
To “GTCACTCCTACTCCCGCCACCACCGGCCCAATGGCGCCCCCGGAGTCACCTAGTGCAG” belongs 9660 fluorescence intensity (a.u.).
With “CGTCGAGTATCTGTATCTCTAAGCATTTCTTGTTGACTTTCGGAGTCACCTAGTGCAG”, the binding signal was 10600 fluorescence intensity (a.u.).
For the sequence “CCGATTCCCTGCCGCATCTGCCCGTTGCCCTCGCGCCCGGCGGAGTCACCTAGTGCAG”, the binding signal is 8880 fluorescence intensity (a.u.).
For “GGGCTGGAGATGGAGATGGAGATGGAGATGGAGGGTGGGTCGGAGTCACCTAGTGCAG”, the binding signal is 8660 fluorescence intensity (a.u.).
With “GAACTTTTCCTGGATGGTGATCCTTCTTTTGGCCTTCTTTCGGAGTCACCTAGTGCAG”, the binding signal is 10500 fluorescence intensity (a.u.).
Under “CTTCTTCTATATCTGTAATCTTTCCTTATCTCCTCCCATGCGGAGTCACCTAGTGCAG” stands 8520 fluorescence intensity (a.u.); under “GTTGTCATTGTCGCGTCGTCACCTCTGATTGCGTCATTCCCGGAGTCACCTAGTGCAG”, 16500 fluorescence intensity (a.u.).
With “TCCCCGTTACCGAGCGCCGCCGCCTCCGCCTCCACCTCTACGGAGTCACCTAGTGCAG”, the binding signal was 10100 fluorescence intensity (a.u.).
As for “TGTTTCTATCTCGTATCTTCTCTTCCAAGCATGTATTTCCCGGAGTCACCTAGTGCAG”, the binding signal was 8650 fluorescence intensity (a.u.).
As for “GATTGTATATGCCTGATAGGACTAGTTAGTGTGTTTTCTTCGGAGTCACCTAGTGCAG”, the binding signal was 9220 fluorescence intensity (a.u.).
For the sequence “GACTATGCGCGCTATATAAAGGATCACATTATCTCATACTCGGAGTCACCTAGTGCAG”, the binding signal is 8930 fluorescence intensity (a.u.).
For the sequence “TCTTGGGCTTGGGCCTTTGCTATTGTATTGGGTTGGGCCTCGGAGTCACCTAGTGCAG”, the binding signal is 8400 fluorescence intensity (a.u.).
Consider “GGGTGGAGGAGGGGACTTCGGGAGGGCGGTGGCGAGGGCGCGGAGTCACCTAGTGCAG”, for which the binding signal was 16400 fluorescence intensity (a.u.).
“CTCAGCTTCCGTTATTACCTCTGCGCACAAGTTACCGGGCCGGAGTCACCTAGTGCAG”: the binding signal is 8720 fluorescence intensity (a.u.).
To “TGCTGGTGGTGGTGGTGGGGATCGAGCCGCTCGCTTCGACCGGAGTCACCTAGTGCAG” belongs 11700 fluorescence intensity (a.u.); to “GCGCTTCGATTTGGTTTGGTTTGATTCGGTTTGCGAGATGCGGAGTCACCTAGTGCAG”, 8780 fluorescence intensity (a.u.).
Turning to “CGATCCGCTTGCAGGCGGCGGCGGCGGGAGGGTGGTGGGGCGGAGTCACCTAGTGCAG”, the binding signal was 18000 fluorescence intensity (a.u.).
For the sequence “TGGCTCCGCCACGTCCTCGTCGCCTGGAACTCGCTCGTCTCGGAGTCACCTAGTGCAG”, the binding signal is 8680 fluorescence intensity (a.u.).
Regarding “CCTTTTTGTTGGTCTCTGTTCTTGGGTTGGGTTTTCAGTCCGGAGTCACCTAGTGCAG”, the binding signal was 20800 fluorescence intensity (a.u.).
In the case of “CTGGTCGTCGCTGCTCCGCGTGCCGGTCGGGGTGGGTGGGCGGAGTCACCTAGTGCAG”, the binding signal is 20100 fluorescence intensity (a.u.).
“ATTGTATTTCTATATGGACTCTGCTTTTTATTTTTCTCCGCGGAGTCACCTAGTGCAG”: the binding signal was 8930 fluorescence intensity (a.u.).
As for “GTAATGGCATATTTGCAATTATCCCTTTGTTTATTTATTTCGGAGTCACCTAGTGCAG”, the binding signal was 8510 fluorescence intensity (a.u.).
As for “CATGTGTTTGATTTCCTGTTTATATTTTGTTCAGAGTTTCCGGAGTCACCTAGTGCAG”, the binding signal was 11700 fluorescence intensity (a.u.).
To “CTGCCTCGCTGCCGCCTGCCGTCTCCCCGGGCCCATCTTTCGGAGTCACCTAGTGCAG” belongs 8210 fluorescence intensity (a.u.); to “CCATGTATCACACTCCGTTCATATATTCCTGGGCTGTATTCGGAGTCACCTAGTGCAG”, 8450 fluorescence intensity (a.u.); to “GTTATGGGTTTGATTTTTTTTCGTTTAGAAAGTTATGGGTCGGAGTCACCTAGTGCAG”, 9220 fluorescence intensity (a.u.).
With “AAACTTCCCCGCGTACGATGACGCCAATACACATACATATCGGAGTCACCTAGTGCAG”, the binding signal is 10700 fluorescence intensity (a.u.).
As for “TGGGAAGTACATATGTAATGTTGTTTATTTATTTTTGTTTCGGAGTCACCTAGTGCAG”, the binding signal is 9860 fluorescence intensity (a.u.).
As for “TGGTGGCGTCTGTATTGGGTTTCTTTCTCCAAGTTATATTCGGAGTCACCTAGTGCAG”, the binding signal was 9710 fluorescence intensity (a.u.).
For “ACCGATGACTTTTGGCAAAACTTACAGTAAAACTGCTTATCGGAGTCACCTAGTGCAG”, the binding signal is 8850 fluorescence intensity (a.u.).
As to “TACTACTCCCTCCGTTTCAAAATGTTTGACACCGTTGACTCGGAGTCACCTAGTGCAG”, the binding signal is 13100 fluorescence intensity (a.u.).
Under “TTTGACGTTTTTTCTCGCTGCTATTATCTCCAGGGTGGGGCGGAGTCACCTAGTGCAG” stands 17200 fluorescence intensity (a.u.); under “TTATTTTGTGATTACTATCTCTCCGTTCATGTTTCTATCTCGGAGTCACCTAGTGCAG”, 16400 fluorescence intensity (a.u.); under “TTCGTGGATGGGGTGGGCTCTTTCTCACTGTTATATTGTCCGGAGTCACCTAGTGCAG”, 27500 fluorescence intensity (a.u.).
For “GAGGAGGAGGTGGAGCTACTGGTGGTGGTGGTGGTGGTGGCGGAGTCACCTAGTGCAG”, the binding signal is 16200 fluorescence intensity (a.u.).
With “TAATTTTACTCGATACTCTATGTACCCCTGAAATTTCGCTCGGAGTCACCTAGTGCAG”, the binding signal is 9560 fluorescence intensity (a.u.).
To “AGATGACGCCATTGACTTTTTCTCACATGTTTGACCATTCCGGAGTCACCTAGTGCAG” belongs 15800 fluorescence intensity (a.u.); to “GATCGAATCGAATAGAGTACATTCTCTACAGGGGAGGGGACGGAGTCACCTAGTGCAG”, 9760 fluorescence intensity (a.u.).
In the case of “ATCTCCCATGTGTGCATGCATCTTTTTTTGTTGTTTGCTGCGGAGTCACCTAGTGCAG”, the binding signal was 11200 fluorescence intensity (a.u.).
